This is part of a sample that, as a whole, favours compounds with a hit. Of some 79,000 tested, about 15% had one in any assay. Unmarked numbers belong to inactive results. Active and inactive are the calls of the source. Rule as the data show it: active = growth inhibition above about 70%; inactive = the rest.
test: NCI Yeast Anticancer Drug Screen. Data for the sgs1 mgt1 strain (AID 161);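 also: 0% = growth of cultures given vehicle only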; settings: S. cerevisiae sgs1 mgt1 strain, at 50.0 µM, hits give high values
In short: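 Test agents were incubated with a DNA-repair-mutant yeast strain. Growth was then read and compared against vehicle-treated controls.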

Row | Compound | growth inhibition
1 | O=C(Nc1ccc(Cl)cc1)NS(=O)(=O)c1c(-c2ccccc2)oc2ccccc2c1=O | 95.5% (active)
2 | Cc1cc(CN(Cc2ccccc2)Cc2nc3ccccc3[nH]2)c(O)c(CN(Cc2nc3ccccc3[nH]2)Cc2nc3ccccc3[nH]2)c1 | 94.3% (active)
3 | COC1=CC2=CCC3C(CCC4(C)C(C(C)=O)CCC34)C2(C)CC1 (stereo unspecified) | 49%
4 | OC(C1CCCCN1)C1CC(c2ccccc2)Nc2c(Cl)cc(Cl)cc21 (stereo unspecified) | 99.4% (active)
5 | CN(C)C1=C(Cl)C(=O)c2ccccc2C1=O | 44.9%
6 | CCCCCNC(=O)C1C(=O)N(CCCCC)C(=O)/C1=N\N (stereo unspecified) | 1.7%
7 | O=C(Nc1ccc(Cl)cc1)OCCOCCOC(=O)Nc1ccc(Cl)cc1 | 97.9% (active)
8 | CCCC(CC)c1c(O)c(O)c(C(CC)CCC)c(C(CC)CCC)c1C(CC)CCC (stereo unspecified) | 97.9% (active)
9 | Cc1ccc(NC(=S)SCc2ccc3c(c2)OCO3)cc1Cl | 99% (active)
10 | CN(C)CCCNc1ccc(O)c2c1C(=O)c1ccccc1C2=O | 88.2% (active)
11 | CC1=C(C(=O)Nc2ccc(Cl)c(Cl)c2)C(c2ccco2)C(C(=O)Nc2ccc(Cl)c(Cl)c2)=C(C)N1 | 89.3% (active)
12 | Cc1ccccc1NC(=O)CSC(N)=O | 91.8% (active)
13 | Cc1[nH]c2ccccc2c1C(C)CC(O)c1ccccc1 (stereo unspecified) | 90.2% (active)
14 | Cn1c(=O)ccc2cc(C(=O)c3ccccc3)ccc21 | 14.4%
15 | c1ccc2c(c1)N=c1ccccc1=P21c2ccccc2Nc2ccccc21 | 87.8% (active)
16 | Nc1[nH]cnc(=S)c1NC=O | 35%

Source: PubChem BioAssay (NCI)
